Test results reported in PubChem BioAssay (NCATS).
Results filed as inconclusive are left out. The source made the active and inactive calls. The call rests on the fitted dose curve; in most records, active means well fitted curve in the direction sought with a large enough effect; inconclusive means small, poorly fitted or top-dose-only effect, or another doubt; inactive means no such curve, though single readings can be large; an effect the other way counts as inactive or inconclusive.

Key:
[1] = Quantitative High-Throughput drug screen in 47 multiple myeloma cell lines against the NCATS MIPE library collection: ARD_JJKsccE7 cell viability assay (AID 1918929)
In short: (§1)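 Primary qHTS used for cherry-picking: cells at 500/well, library compounds for 48 h (37C, 5% CO2), luminescent ATP assay.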

[2] = Quantitative High-Throughput drug screen in 47 multiple myeloma cell lines against the NCATS MIPE library collection: KMM1_JCRB cell viability assay (AID 1918960); further: nearly all actives have a fitted effect of over 30% in size
In short: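 Viability screen: myeloma cells (500/well) incubated 48 h at 37 °C, humidified 5% CO2, with pinned library compounds; CellTiter-Glo added, luminescence read; DMSO wells set 100%, medium-only wells 0%.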

[3] = Quantitative High-Throughput drug screen in 47 multiple myeloma cell lines against the NCATS MIPE library collection: Karpas417_ECACC cell viability assay (AID 1918961); conditions: Karpas417 myeloma viability, CellTiter-Glo ATP luminescence, 48 h; viability (% of DMSO): at 45.8 µM (top of the series)
In short: (§2)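 CellTiter-Glo ATP luminescence gave viability after 48 h compound treatment at 37C of 500 multiple myeloma cells per well. Normalisation used DMSO-only wells as 100% and media-only wells as 0% viability; primary qHTS of approved and investigational drugs.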

[4] = Quantitative High-Throughput drug screen in 47 multiple myeloma cell lines against the NCATS MIPE library collection: JIM1_ECACC cell viability assay (AID 1918964)
In short: as §1

[5] = Quantitative High-Throughput drug screen in 47 multiple myeloma cell lines against the NCATS MIPE library collection: INA6_PLB cell viability assay (AID 1918965; further: nearly all actives have a fitted effect of over 55% in size)
In short: as §2

[6] = Quantitative High-Throughput drug screen in 47 multiple myeloma cell lines against the NCATS MIPE library collection: JJN3_DSMZ cell viability assay (AID 1918966; further: nearly all actives have a fitted effect of over 50% in size)
In short: as §1

[7] = Quantitative High-Throughput drug screen in 47 multiple myeloma cell lines against the NCATS MIPE library collection: H1112_PLB cell viability assay (AID 1918967; further: nearly all actives have a fitted effect of over 30% in size)
In short: as §1

[8] = Quantitative High-Throughput drug screen in 47 multiple myeloma cell lines against the NCATS MIPE library collection: Karpas25_ECACC cell viability assay (AID 1918968; further: nearly all actives have a fitted effect of over 35% in size)
In short: as §1

[9] = Quantitative High-Throughput drug screen in 47 multiple myeloma cell lines against the NCATS MIPE library collection: KMS27_JCRB cell viability assay (AID 1918970); conditions: KMS27 myeloma cells, CellTiter-Glo ATP viability, 48 h; viability (% of DMSO): at 45.8 µM (top of the series); further: nearly all actives have a fitted effect of over 30% in size
In short: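 CellTiter-Glo luminescence after 48 h drug exposure at 37 °C; 500 cells/well, 1536-well format, pin-tool compound addition; DMSO = 100%, media-only = 0% viability.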

[10] = Quantitative High-Throughput drug screen in 47 multiple myeloma cell lines against the NCATS MIPE library collection: KMS12BM_JCRB cell viability assay (AID 1918971); further: nearly all actives have a fitted effect of over 35% in size
In short: (§3)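 Luminescent ATP measurement with CellTiter-Glo gives viability, scaled between DMSO-only wells (100%) and media-only wells (0%). Cells, 500 per well, faced library compounds for 48 hours at 37C.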

[11] = Quantitative High-Throughput drug screen in 47 multiple myeloma cell lines against the NCATS MIPE library collection: KMS12PE_JCRB cell viability assay (AID 1918972); further: nearly all actives have a fitted effect of over 30% in size
In short: as §2

[12] = Quantitative High-Throughput drug screen in 47 multiple myeloma cell lines against the NCATS MIPE library collection: KMS20_JCRB cell viability assay (AID 1918973); further: nearly all actives have a fitted effect of over 45% in size
In short: as §1

[13] = Quantitative High-Throughput drug screen in 47 multiple myeloma cell lines against the NCATS MIPE library collection: KMS21BM_JCRB cell viability assay (AID 1918974); conditions: ATP luminescence, 48 h; viability: at 45.8 µM (top of the series)
In short: as §1

[14] = Quantitative High-Throughput drug screen in 47 multiple myeloma cell lines against the NCATS MIPE library collection: NCIH929_DSMZ cell viability assay (AID 1918978); further: nearly all actives have a fitted effect of over 35% in size
In short: (§4)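 ATP-based CellTiter-Glo luminescence after 48 h drug exposure (37 °C, 5% CO2) of 500 myeloma cells per well. DMSO-only wells set 100% viability, media-only wells 0%; MIPE 4.0 library added by pin tool.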

[15] = Quantitative High-Throughput drug screen in 47 multiple myeloma cell lines against the NCATS MIPE library collection: KHM11_PLB cell viability assay (AID 1918962); further: nearly all actives have a fitted effect of over 35% in size
In short: (§5)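 Myeloma cells (500 per well) were exposed to MIPE 4.0 compounds by pin transfer and incubated 48 hours at 37C, 5% CO2. Viability was read as ATP by CellTiter-Glo luminescence, normalised to DMSO (100%) and media-only (0%) wells.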

[16] = Quantitative High-Throughput drug screen in 47 multiple myeloma cell lines against the NCATS MIPE library collection: JIM3_ECACC cell viability assay (AID 1918963; further: nearly all actives have a fitted effect of over 35% in size)
In short: as §5

[17] = Quantitative High-Throughput drug screen in 47 multiple myeloma cell lines against the NCATS MIPE library collection: KMS26_JCRB cell viability assay (AID 1918975); further: nearly all actives have a fitted effect of over 45% in size
In short: as §3

[18] = Quantitative High-Throughput drug screen in 47 multiple myeloma cell lines against the NCATS MIPE library collection: MOLP8_DSMZ cell viability assay (AID 1918977); further: nearly all actives have a fitted effect of over 45% in size
In short: as §4

[19] = Quantitative High-Throughput drug screen in 47 multiple myeloma cell lines against the NCATS MIPE library collection: MMM1_PLB cell viability assay (AID 1918976); further: nearly all actives have a fitted effect of over 35% in size
In short: as §4
Potency means the concentration at half of the fitted maximal effect.

Cc1[nH]c(C=C2C(=O)Nc3ccccc32)c(C)c1CCC(=O)O
active: Potency [1] 20.9 µM | Potency [2] 13.2 µM | Potency [3] 23.5 µM | Potency [4] 2.96 µM | Potency [5] 3.72 µM | Potency [6] 18.7 µM | Potency [7] 4.18 µM | Potency [8] 10.5 µM | Potency [9] 5.9 µM | Potency [10] 5.9 µM | Potency [11] 9.35 µM | Potency [12] 11.8 µM | Potency [13] 11.8 µM | Potency [14] 7.43 µM

COc1cc2ncnc(Nc3cccc(Br)c3)c2cc1OC
active: Potency [1] 16.6 µM | Potency [2] 14.8 µM | Potency [15] 16.6 µM | Potency [16] 2.64 µM | Potency [5] 3.32 µM | Potency [6] 20.9 µM | Potency [8] 0.526 µM | Potency [9] 23.5 µM | Potency [10] 0.0418 µM | Potency [11] 14.8 µM | Potency [12] 0.743 µM | Potency [17] 16.6 µM | Potency [18] 20.9 µM

C=C1C(=CC=C2CCC[C@]3(C)[C@@H]([C@H](C)CCCC(C)(C)O)CC[C@@H]23)C[C@@H](O)C[C@@H]1O
active: Potency [1] 4.18 µM | Potency [2] 4.69 µM | Potency [15] 10.5 µM | Potency [4] 5.26 µM | Potency [5] 5.9 µM | Potency [7] 7.43 µM | Potency [8] 5.9 µM | Potency [9] 1.66 µM | Potency [10] 20.9 µM | Potency [11] 6.62 µM | Potency [17] 18.7 µM | Potency [19] 20.9 µM | Potency [18] 16.6 µM | Potency [14] 3.72 µM

N#CC(=C(O)c1ccc(Cl)cc1Cl)c1nc2cc(Cl)ccc2c(=O)[nH]1
inactive: Potency [1] | Potency [2] | Potency [15] | Potency [16] | Potency [5] | Potency [10] | Potency [11] | Potency [12] | Potency [19] | Potency [18] | Potency [14]

C[C@@H](Oc1ccc2[nH]nc(C=Cc3cnn(CCO)c3)c2c1)c1c(Cl)cncc1Cl
inactive: Potency [1] | Potency [2] | Potency [3] | Potency [4] | Potency [9] | Potency [11]
active: Potency [5] 0.0935 µM | Potency [6] 8.33 µM | Potency [7] 6.62 µM | Potency [8] 0.743 µM | Potency [10] 23.5 µM | Potency [17] 8.33 µM | Potency [19] 1.87 µM | Potency [18] 0.469 µM | Potency [14] 0.235 µM

O=C(O)CCCCCC(=O)NN=C1CCCC1
inactive: Potency [1] | Potency [2] | Potency [16] | Potency [4] | Potency [8] | Potency [9] | Potency [11] | Potency [17] | Potency [18]
active: viability (% of DMSO) [3] 136%

C=CC(=O)Nc1ccc2ncnc(Nc3ccc(OCc4cccc(F)c4)c(Cl)c3)c2c1
active: Potency [1] 0.0418 µM | Potency [2] 0.148 µM | Potency [15] 6.62 µM | Potency [16] 0.743 µM | Potency [4] 0.0418 µM | Potency [5] 0.662 µM | Potency [6] 18.7 µM | Potency [7] 1.05 µM | Potency [8] 1.87 µM | viability (% of DMSO) [9] 70.4% | Potency [10] 0.418 µM | Potency [11] 0.0743 µM | Potency [17] 9.35 µM | Potency [19] 18.7 µM | Potency [14] 4.18 µM

CCOC(=O)N1CCN([N+]([O-])=NOc2ccc([N+](=O)[O-])cc2C#N)CC1
active: Potency [1] 0.833 µM | Potency [2] 1.18 µM | Potency [3] 0.0662 µM | Potency [16] 1.05 µM | Potency [5] 1.18 µM | Potency [6] 0.418 µM | Potency [7] 0.526 µM | Potency [8] 0.743 µM | Potency [9] 0.372 µM | Potency [10] 1.48 µM | Potency [11] 0.833 µM | Potency [17] 0.935 µM | Potency [19] 0.526 µM | Potency [14] 2.96 µM

CCN1CCN(C(=O)N[C@H](C(=O)N[C@@H]2C(=O)N3C(C(=O)O)=C(CSc4nnnn4C)CS[C@@H]23)c2ccc(O)cc2)C(=O)C1=O
inactive: Potency [1] | Potency [2] | Potency [15] | Potency [16] | Potency [7] | Potency [8] | Potency [11] | Potency [12] | Potency [17] | Potency [14]

CN(CC(=O)N(Cc1ccc(C2CCCCC2)cc1)c1ccc(C(=O)O)c(O)c1)S(=O)(=O)c1c(F)c(F)c(F)c(F)c1F
active: Potency [1] 11.8 µM | Potency [2] 10.5 µM | Potency [15] 14.8 µM | Potency [16] 9.35 µM | Potency [4] 3.32 µM | Potency [6] 18.7 µM | Potency [7] 18.7 µM | Potency [8] 5.26 µM | Potency [9] 3.32 µM | Potency [10] 29.6 µM | Potency [11] 7.43 µM | Potency [12] 6.62 µM | Potency [17] 20.9 µM | Potency [19] 20.9 µM | Potency [18] 18.7 µM | Potency [14] 4.18 µM

CC(=O)O[C@H]1C[C@@H]2CC[C@H]3[C@H]4C[C@H]([N+]5(C)CCCCC5)[C@@H](OC(C)=O)[C@@]4(C)CC[C@@H]3[C@@]2(C)C[C@H]1N1CCCCC1
inactive: Potency [1] | Potency [2] | Potency [3] | Potency [16] | Potency [7] | Potency [8] | Potency [9] | Potency [10] | Potency [11] | Potency [13] | Potency [17] | Potency [18] | Potency [14]

CCCNS(=O)(=O)Nc1ncnc(OCCOc2ncc(Br)cn2)c1-c1ccc(Br)cc1
inactive: Potency [1] | Potency [2] | Potency [15] | Potency [16] | Potency [4] | Potency [5] | Potency [6] | Potency [7] | Potency [8] | Potency [10] | Potency [11] | Potency [18] | Potency [14]
